Screening data as filed in PubChem BioAssay.
Most compounds without a hit are left out; they make up all but 0.86% or so of the library.
FEN1 inh-1: inhibitors of human flap endonuclease 1; P39748; Potency, µM (series often up to 114 µM), for the others: at the highest dose activity change, negative = inhibition, hits mostly inhibitors; 390,000 tested, 0.35% active; Recombinant FEN1 flap cleavage, fluorescence, 15 min; further: on the % scale 0 is the no-effect control and ±100 the full control effect; nearly all actives have a fitted effect of over 65% in size
Target sequence (P39748 whole entry, looked up): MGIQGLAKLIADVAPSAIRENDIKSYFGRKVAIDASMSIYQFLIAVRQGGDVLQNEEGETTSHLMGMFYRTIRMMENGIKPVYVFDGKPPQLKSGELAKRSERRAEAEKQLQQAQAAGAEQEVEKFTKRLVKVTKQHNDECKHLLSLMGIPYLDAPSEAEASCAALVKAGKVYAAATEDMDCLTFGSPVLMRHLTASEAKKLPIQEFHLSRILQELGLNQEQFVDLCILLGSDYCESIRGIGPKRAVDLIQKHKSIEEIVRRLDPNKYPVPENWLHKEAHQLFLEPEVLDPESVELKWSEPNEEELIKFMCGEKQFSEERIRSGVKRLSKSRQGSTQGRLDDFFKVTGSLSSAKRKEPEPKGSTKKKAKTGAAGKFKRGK
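Recombinant FEN1 (10 nM) was preincubated with pin-transferred compounds for 15 min at room temperature, then flap DNA substrate (50 nM final) was added. Plates were read at 0 and 15 min, and normalized concentration–response data were fitted to a four-parameter Hill equation.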
APE1 inh: blocks human APE1 abasic DNA cleavage; 350,000 tested, 0.35% active; AID 2517; P27695; recombinant APE1, TAMRA/BHQ-2 abasic DNA cleavage fluorescence; Potency, µM (series often up to 65.8 µM), without a hit: at the highest dose activity change, negative = inhibition, usual class: inhibitors;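 further: plate controls were vehicle for no effect and reference inhibitor for full effect; nearly all actives have a fitted effect of over 55% in size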
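Substrate: short duplex with […] THF abasic site, 5'-TAMRA and 3'-BHQ-2, 50 nM final. APE1 at 0.75 nM, preincubated 15 min RT with compound. Fluorescence increase from first to third read measured activity.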
Tb PGK inh: blocks T. brucei phosphoglycerate kinase. P07378. PGK/GAPDH coupled, Kinase-Glo luminescence, 60 min. Potency, µM (doses to about 57.5 µM), inactives show top-dose activity change, negative = inhibition, hits mostly inhibitors. 380,000 tested, 0.043% active. AID 602233; further: on the % scale 0 is the no-effect control and ±100 the full control effect; nearly all actives have a fitted effect of over 60% in size
Target sequence (P07378 whole entry, looked up): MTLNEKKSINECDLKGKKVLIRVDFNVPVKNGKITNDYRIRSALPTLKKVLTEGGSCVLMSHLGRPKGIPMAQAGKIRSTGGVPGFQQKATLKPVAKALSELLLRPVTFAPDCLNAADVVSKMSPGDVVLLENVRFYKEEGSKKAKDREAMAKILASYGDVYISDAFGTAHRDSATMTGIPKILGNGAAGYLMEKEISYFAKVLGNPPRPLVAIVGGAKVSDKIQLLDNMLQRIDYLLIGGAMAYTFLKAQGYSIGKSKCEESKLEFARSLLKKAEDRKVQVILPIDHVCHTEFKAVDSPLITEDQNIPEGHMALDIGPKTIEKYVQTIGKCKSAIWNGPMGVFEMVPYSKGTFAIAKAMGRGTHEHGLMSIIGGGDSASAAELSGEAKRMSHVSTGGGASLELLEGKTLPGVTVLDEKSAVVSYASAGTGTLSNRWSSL
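Recombinant glycosomal PGK reaction used 1,3-bisphosphoglycerate generated in-well by GAPDH (100nM final) in 100mM TEA pH 7.6, 5mM MgCl2, 0.01% Tween-20. After 60 minutes at room temperature, ATP was read by Kinase-Glo Plus luminescence end-point.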
GLS inh: blocks human kidney-isoform glutaminase activity; 410,000 tested, 0.21% active; GLS enzymatic activity, qHTS titration; Potency, µM (series often up to 45.5 µM), for the others: top-dose activity change, negative = inhibition, usual class: inhibitors; O94925; AID 624170; further: on the % scale 0 is the no-effect control and ±100 the full control effect
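Read-out is an Amplex red fluorescence increase coupled through glutamate oxidase and HRP, measured before and after 30 min room-temperature incubation. hKGA is in 45 mM KH2PO4 (pH 8.2) with 0.02% Tween-20; glutamine added as 1mM solution.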
RECQ1 inh-1: RECQ1 (human) helicase inhibition; 240,000 tested, 0.54% active; Potency, µM (highest dose often 57.3 µM), for inactives: at the top dose activity, negative = inhibition, hits mostly inhibitors; RECQ1 DNA unwinding, red fluorescence kinetic read; AID 2549;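 further: plate controls were vehicle for no effect and no enzyme for full effect; nearly all actives have a fitted effect of over 30% in size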
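RECQ1T1 50 nM; forked duplex (20 bp + 30-nt ss tails) 200 nM, ATP 2 mM final; pH 8.0, 2 mM MgCl2, 2.5 ug/ml poly(dI-dC); 15 min compound preincubation; discontinuous kinetic read over 2 h at RT.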
BLM inh-1: Bloom syndrome helicase (human) inhibition; P54132; recombinant BLM DNA unwinding, fluorescence dequenching; Potency, µM (highest dose often 56.1 µM), without a hit: at the highest dose activity change, negative = inhibition, most hits filed as inhibitors; 350,000 tested, 0.2% active; AID 2528;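 further: plate controls were vehicle for no effect and no enzyme for full effect; nearly all actives have a fitted effect of over 35% in size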
BLM inh-2: confirmation of inhibitors of human Bloom syndrome helicase BLM; shares compounds with BLM inh-1; BLM DNA unwinding, fluorescence quenching, biochemical; Potency, µM, for the others: max response, negative = inhibition, hits mostly inhibitors; 220 tested, 40% active; AID 2585;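 further: strand separation dequenches TAMRA so unwinding raises red fluorescence; series mostly up to about 69 µM; on the % scale 0 is the no-effect control and ±100 the full control effect; nearly all actives have a fitted effect of over 45% in size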
RECQ1 conf: confirmation of human RECQ1 helicase inhibitors; shares compounds with RECQ1 inh-1; RECQ1 helicase DNA unwinding, fluorescence; Potency, µM (highest dose often 229 µM), for the others: at the top dose activity change, negative = inhibition, most hits filed as inhibitors; 610 tested, 28% active; AID 2708; further: on the % scale 0 is the no-effect control and ±100 the full control effect; nearly all actives have a fitted effect of over 45% in size
RECQ1 ADP FP: counter-screen for RECQ1 inhibitors: ADP displacement | shares compounds with RECQ1 inh-1 | ADP fluorescence polarization displacement counterscreen | Potency, µM (series often up to 228 µM), without a hit: at the highest dose activity change, negative = inhibition, usual class: inhibitors | 530 tested, 27% active; further: on the % scale 0 is the no-effect control and ±100 the full control effect; nearly all actives have a fitted effect of over 45% in size
RECQ1 inh-2: confirmation of human RECQ1 helicase inhibitors | 1,100 tested, 15% active | shares compounds with RECQ1 inh-1 | Potency, µM (titrated, usually from 119 µM), for the others: top-dose activity, negative = inhibition, hits mostly inhibitors | recombinant RECQ1 DNA unwinding, red fluorescence; further: on the % scale 0 is the no-effect control and ±100 the full control effect; nearly all actives have a fitted effect of over 50% in size
FEN1 inh-2: FEN1 inhibition, cherry-pick retest | shares compounds with FEN1 inh-1 | FEN1 flap cleavage, TAMRA/BHQ2 fluorogenic DNA substrate | Potency, µM, actives largely listed as inhibitors | 880 tested, 79% active | AID 720498; further: nearly all actives have a fitted effect of over 60% in size
Numbers without * were called inactive; i = inactive; ? = inconclusive; nt = not tested or not shown; [ ] = dose if it differs, or a comment. The call rests on the fitted dose curve; in most records, active means well fitted curve in the direction sought with a large enough effect; inconclusive means small, poorly fitted or top-dose-only effect, or another doubt; inactive means no such curve, though single readings can be large; an effect the other way counts as inactive or inconclusive. Potency means the concentration at half of the fitted maximal effect.

SMILES	FEN1 inh-1	APE1 inh	Tb PGK inh	GLS inh	RECQ1 inh-1	BLM inh-1	RECQ1 inh-2	others
COc1c(C(CC(C)C)OC(C)=O)ccc2c1C(=O)OCc1cc(C)cc(O)c1O2 (stereo unspecified)	?	-6.0%	-1.9%	7.8%	?	-20.1%	-12.8%
CC(=O)N1CCN(c2nc(-c3ccco3)c3c(c2C#N)CC(C)(C)SC3)CC1	-0.4%	1.2%	-9.3%	-18.1%	-4.1%	-8.4%	nt
Cc1cc(C(=O)COC(=O)CNC(=O)c2ccco2)c(C)n1Cc1ccco1	-5.2%	?	-7.7%	2.2%	?	-16.7%	-5.8%
Cc1ccc(-c2nnc(Nc3ccc(O)cc3)c3ccccc23)cc1S(=O)(=O)NCC1CCCO1 (stereo unspecified)	-5.7%	nt	-10.9%	30.2%	nt	-9.1%	nt
N=C1/C(=C\c2coc3ccc(O)cc3c2=O)C(=O)N=C2SC=CN12	50.1µM*	1.5%	-7.3%	-13.6%	25.1µM*	-27.6%	56.2µM*	FEN1 inh-2=?
COc1ccc(/C=C/c2nccc3c2[nH]c2ccccc23)cc1	-26.3%	nt	nt	nt	nt	nt	nt
O=S(=O)(Nc1nc2ccccc2nc1Nc1cccc(S(=O)(=O)N2CCCCC2)c1)c1ccccc1	4.1%	-5.6%	-18.7%	0.1%	?	-19.3%	?
Nc1[nH]c(=O)nc2c1ncn2C1OC(CO)C(O)C1O (stereo unspecified)	-2.5%	nt	nt	nt	nt	nt	nt
CNc1ccc(/C=C(\CCC(=O)O)c2nc3ccccc3s2)cc1[N+](=O)[O-]	-9.3%	35.5µM*	?	-22.8%	35.5µM*	-29.3%	31.6µM*
COc1ccc(-c2ccc(N(C)C)cc2)cc1C1C2C=CCCC2(C)C(=O)N1Cc1ccccc1 (stereo unspecified)	-29.1%	5.4%	nt	nt	-9.3%	-11.5%	nt
O=C(Nc1ccccc1C(=O)NC1CC1)c1ccc([N+](=O)[O-])o1	-13.6%	?	-16.8%	103.9%	nt	nt	nt	FEN1 inh-2=?
CC(=O)Nc1ccc(-n2nnnc2SCC(=O)Nc2cccc(NC(=O)c3ccco3)c2)cc1	?	?	-6.0%	?	?	-23.2%	?	FEN1 inh-2=?
COc1ccc(/C=c2\[nH]c(=O)/c(=C/c3ccc(OC)c(OC)c3)[nH]c2=O)cc1OC	-9.4%	nt	nt	nt	nt	nt	nt
Cc1ccc(S(=O)(=O)N2CCN(c3nc(-n4c(=O)[nH]c5ccccc54)nc4ccccc34)CC2)cc1	8.0%	nt	nt	nt	nt	nt	nt
Nc1ccc2ccc(O)cc2c1	?	nt	-5.7%	?	nt	nt	nt
O=C(O)c1ccc(S(=O)(=O)/N=C2\C=C(Nc3ccccc3F)C(=O)c3ccccc32)cc1	44.7µM*	17.1%	?	5.0%	nt	8.91µM*	nt	BLM inh-2=16.2µM*;FEN1 inh-2=?
CCc1ccc(Nc2ccc3nonc3c2[N+](=O)[O-])cc1	12.4%	nt	-6.4%	-1.6%	nt	nt	nt
CCOC(=O)c1ccc2c(c1)nc(SCC(=O)c1cc3ccccc3o1)n2CC	-22.7%	-5.6%	-1.1%	2.4%	?	-9.2%	?
O=C(NC(Cc1ccccc1)C(=O)O)/C(=C/c1ccccc1)NC(=O)c1cccc(Br)c1 (stereo unspecified)	-1.7%	3.7%	i	25.5%	-3.0%	-9.0%	nt	RECQ1 conf=10.5%;RECQ1 ADP FP=?
O=C(O)CSc1nnc(Cc2ccccc2)n1Cc1ccccc1	10.5%	0.4%	-2.9%	-2.1%	1.2%	1.4%	nt	RECQ1 conf=12.3%;RECQ1 ADP FP=9.1%
CCOC(=O)c1cc2c(=O)n3ccccc3nc2n(Cc2ccco2)c1=NC(=O)c1c(F)cccc1Cl	-29.1%	nt	-9.0%	16.6%	nt	-2.4%	nt	FEN1 inh-2=?
Cc1cc(C)c(Cn2c3ccccc3c3cnn(CC(=O)NC4CCC(C)CC4)c(=O)c32)c(C)c1 (stereo unspecified)	-2.4%	nt	2.9%	1.4%	nt	-6.2%	nt
COc1ccc(CNC(=O)c2ccc3c(c2)N(Cc2cccc(Cl)c2)C(=O)c2ccccc2S3)c(OC)c1	7.4%	nt	-6.0%	6.8%	nt	-3.0%	nt
COc1ccc(NS(=O)(=O)c2ccc(O)c(NC(=O)c3ccc(S(=O)(=O)N4CCCC4)cc3)c2)cc1	9.3%	-2.2%	7.5%	30.8%	4.6%	-5.7%	nt	RECQ1 conf=8.2%;RECQ1 ADP FP=4.5%
Cc1cc(OCC(F)(F)C(F)(F)C(F)(F)C(F)(F)C(F)(F)C(F)F)nc(N)n1	-13.2%	2.3%	-1.4%	9.3%	28.2µM*	-21.0%	-19.7%
SMILES	FEN1 inh-1	APE1 inh	Tb PGK inh	GLS inh	RECQ1 inh-1	BLM inh-1	RECQ1 inh-2	others
Cn1cnnc1Sc1ccc(/C=C(\CCC(=O)O)c2nc3ccccc3s2)cc1[N+](=O)[O-]	6.4%	18.9%	-3.3%	-14.3%	14.3%	-4.7%	nt	RECQ1 conf=10.6%;RECQ1 ADP FP=0.7%
Cc1cncn1CCc1nc2c3ccccc3nc(SCC(=O)Nc3ccc(F)cc3)n2n1	19.7%	nt	?	-3.9%	nt	-8.0%	nt
O=C(O)Cc1c[nH]c2cccc(O)c12	50.1µM*	15.8µM*	?	?	31.6µM*	-4.1%	-16.8%	FEN1 inh-2=47.8*
CNC(=O)CSc1nnc(-c2ccco2)n1-c1cc(C)ccc1C	-0.6%	47.2%	i	0.0%	nt	-1.9%	nt
CC1=Nc2ccccc2/C1=C/c1nc(-c2ccc(C)s2)oc1O	22.1%	-11.9%	8.8%	0.4%	?	-6.6%	?
COc1cc2nc(N3CCN(C)CC3)nc(NC3CC3)c2cc1OC	-20.2%	nt	nt	nt	nt	nt	nt
